ALDH1A1 block: inhibitors of human aldehyde dehydrogenase 1A1; Potency, µM (series often up to 75.3 µM), for the others: at the top dose activity, negative = inhibition, actives largely listed as inhibitors; Purified ALDH1A1, NADH fluorescence, propionaldehyde substrate; hit rate 7.3% among 220,000;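 also: potency is read from the fitted curve at half-maximal effect; plate controls were no enzyme wells and a reference inhibitor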
Target sequence (P00352 whole entry, looked up): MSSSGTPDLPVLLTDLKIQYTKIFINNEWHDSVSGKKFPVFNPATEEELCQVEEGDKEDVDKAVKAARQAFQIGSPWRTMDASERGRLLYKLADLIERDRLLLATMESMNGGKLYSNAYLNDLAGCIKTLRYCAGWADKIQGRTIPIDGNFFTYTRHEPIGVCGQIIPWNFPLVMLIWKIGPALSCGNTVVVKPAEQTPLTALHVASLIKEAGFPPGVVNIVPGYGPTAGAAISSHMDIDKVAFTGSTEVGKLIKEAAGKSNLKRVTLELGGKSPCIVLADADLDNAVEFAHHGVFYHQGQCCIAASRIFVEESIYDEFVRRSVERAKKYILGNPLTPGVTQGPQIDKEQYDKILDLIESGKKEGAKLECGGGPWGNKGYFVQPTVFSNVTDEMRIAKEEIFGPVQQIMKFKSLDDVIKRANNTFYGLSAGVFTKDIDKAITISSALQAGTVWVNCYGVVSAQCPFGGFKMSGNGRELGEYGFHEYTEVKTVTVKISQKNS
HPGD block: blocks human HPGD enzyme activity | AID 894 | purified HPGD, NADH fluorescence kinetic, PGE2 substrate | hit rate 4.3% among 150,000 | Potency, µM, inactives show at the highest dose activity change, negative = inhibition, hits mostly inhibitors; also: potency is read from the fitted curve at half-maximal effect
Target sequence (P15428 whole entry, looked up): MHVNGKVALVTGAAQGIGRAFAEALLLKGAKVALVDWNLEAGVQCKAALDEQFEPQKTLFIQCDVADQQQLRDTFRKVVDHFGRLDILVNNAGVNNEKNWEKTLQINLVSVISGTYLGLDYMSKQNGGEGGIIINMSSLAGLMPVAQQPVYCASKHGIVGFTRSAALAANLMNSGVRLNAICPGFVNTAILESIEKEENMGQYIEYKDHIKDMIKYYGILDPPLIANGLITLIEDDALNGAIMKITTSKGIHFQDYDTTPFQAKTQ
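20 nM HPGD preincubated 15 min at room temperature with compound in 50 mM Tris-HCl pH 8, 0.01% Tween 20. Started with 1 mM NAD+ and 30 uM prostaglandin E2; NADH fluorescence (360/450 nm) read 5 times over 30-s intervals, last minus first.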
IMPase inh: cell-permeable inhibitors of inositol monophosphatase (IMPase). P97697. 120,000 tested, under 10 active. CHO-M1 cells, IP1 accumulation, HTRF TR-FRET ratio. inhibition (IP1 accumulation), % at 46.1 µM. AID 901; active = well fitted curve in the direction sought with a large enough effect in the signal ratio, not every such curve was filed as active; inconclusive = small, poorly fitted or top-dose-only effect, or a change in a side signal; inactive = no such curve, though single readings can be large or run the other way; the % refers to the signal ratio;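 also: cells stimulated with carbachol in lithium chloride buffer; plate controls were DMSO basal wells for no effect and reference inhibitor wells for full effect; higher means more IMPase inhibition seen as more IP1 and lower FRET ratio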
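CHO-M1, 2000 cells/well, cultured 16–30 h; cpd up to 46 uM; carbachol (50 uM solution, stimulation buffer w/ 50 mM LiCl, pH 7.4), 30 min 37C; IP-One TR-FRET, 10 min RT; Ex 320/Em 665, 620; Hill-fit AC50.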
Luc counter: blocks Kinase-Glo luciferase, a counter-screen artifact; AID 1379; Potency, µM (titrated, usually from 38.3 µM), for the others: at the top dose activity change, negative = inhibition, hits mostly inhibitors; Kinase-Glo luciferase, ATP luminescence, 8 min; hit rate 0.28% among 200,000; Q27757; active = well fitted inhibition curve with a large enough effect; inconclusive = small, poorly fitted or top-dose-only effect; also: potency is read from the fitted curve at half-maximal effect; nearly all actives have a fitted effect of over 60% in size
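Substrate mix (final 50 mM imidazole pH 7.2, 50 mM KCl, 7 mM MgCl2, 10 uM ATP, 0.01% Tween 20, 0.05% BSA) plus pin-tool compound, then Kinase-Glo detection mix; 8 min ambient, luminescence read.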
PNC assembly inh: inhibitors of perinucleolar compartment assembly. PC3M PTB-GFP, PNC prevalence imaging, 16 h; hits give low values. activity change (PNC), negative = inhibition, % at 10 µM. hit rate 3.1% among 140,000. AID 2417;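 active = readout at or below -70, meaning at least 70% loss of cells showing the perinucleolar compartment, a nuclear body marking cancer cells; inconclusive = readout between -30 and a set limit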;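 also: plate controls were DMSO wells for no effect and camptothecin positive control wells for full effect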
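PC3M cells stably expressing PTB-GFP, 750–1000 cells/well, treated 16 h at 37 °C with compound (23 nl of library stock), in duplicate. After paraformaldehyde fixation and Hoechst stain, imaged at 20x; PNC prevalence scored by image analysis.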
Lamin A splicing: changes lamin A minigene splicing in HeLa cells; Potency, µM (doses to about 46.1 µM), for the others: at the top dose ratio change, negative = inhibition, most hits filed as inhibitors; AID 1487; HeLa LMNA splicing GFP/RFP minigene ratio, 48 h; hit rate 0.01% among 200,000; active = well fitted inhibition curve with a large enough effect in the signal ratio, with a control signal flat, not every such curve was filed as active; inconclusive = small, poorly fitted or top-dose-only effect, or effect the other way, or a change in a side signal; the % refers to the signal ratio; also: potency is read from the fitted curve at half-maximal effect
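Read-out is the ratio of GFP to DsRed2 object intensity, acquired by 488 nm laser-scanning cytometry on HeLa lamin A-EGFP minigene reporter cells. Compound incubation 48 hrs at 37 °C in Opti-MEM with 2% FBS; DMSO 0.5% final.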
* = called active by the depositor; ? = inconclusive; / = no result given; [ ] = dose if it differs, or a comment. Shown are actives, neighbours in structure and some others; about 10% of the full set was active somewhere. Unless noted, calls follow the shape of the dose curve; as a rule, active = well fitted inhibition curve with a large enough effect (not every such curve was filed as active); inconclusive = small, poorly fitted or top-dose-only effect, or another doubt; inactive = no such curve, though single readings can be large or run the other way. Unless noted, % is scaled to controls: 0 for no effect and ±100 for the full control effect.

SMILES | ALDH1A1 block | HPGD block | IMPase inh | Luc counter | PNC assembly inh | Lamin A splicing
CCCC(=O)NCc1ccc2c(c1)cc(C)n2C | -4.7% | 7.94µM* | 0.9 | -0.2% | 46.9 | 6.2%
Cc1ccc(CNC(=O)c2ccc3c(=O)[nH]c4c(C(=O)NCC5CCCO5)sc(=S)n4c3c2)cc1 (stereo not given) | ? | / | / | -0.1% | / | /
O=[N+]([O-])c1ccccc1S(=O)(=O)NCCc1ccncc1 | 17.8µM* | / | / | 1.9% | / | 21.5%[9.22 µM]
CCCNS(=O)(=O)c1cc(-c2nnc3c4ccccc4c(C)nn23)ccc1OC | / | / | -10.6 | / | / | /
O=c1oc2ccccc2cc1-c1cn2cc(Cc3ccc(Br)cc3)sc2n1 | / | / | 3.4 | / | / | /
O=C(CCS(=O)(=O)c1cc(Br)cc2c1N(C(=O)C1CC1)CC2)NCc1ccco1 | 11.2µM* | -15.9% | ? | 9.3% | -25.8 | 15.2%
CCOC(=O)c1c(-c2ccc(C)o2)csc1NC(=O)COC(=O)c1cccs1 | 14.1µM* | 22.4µM* | -5.3 | -4.5% | ? | -7.8%
COc1ccc(-c2nnn(CC(=O)Nc3sc4c(c3C#N)CCCC4)n2)cc1 | 10µM* | -17.9% | 7.3 | -5.8% | ? | 8.3%
NC[C@@H]1O[C@@H](O[C@H]2[C@@H](O)[C@H](O[C@@H]3[C@H](O)[C@H](N)C[C@H](N)[C@H]3O[C@@H]3O[C@@H](CO)[C@H](O)[C@H](O)[C@@H]3N)O[C@H]2CO)[C@H](N)[C@H](O)[C@@H]1O | / | / | -0.3 | / | / | /
CC1(C)CC(=O)C(N=Nc2ccc(-c3ccccc3)cc2)=C(O)C1 | ? | / | / | -1.1% | / | -6.2%[46 µM]
COc1ccc(NC(=O)C2CCN(c3nnnn3-c3ccccc3)CC2)cc1 | 12.6µM* | -8.0% | 12.2 | -3.5% | ? | -9.4%
Cc1cc(C)n2c(SCC(=O)Nc3ccc(F)cc3)nnc2n1 | 14.1µM* | / | / | / | / | /
FC(F)(F)c1cnc(NNC(=S)Nc2cccnc2)c(Cl)c1 | 2.24µM* | / | / | -0.7% | / | ?
CCOc1ccc2nc(SCC(=O)c3ccc(C)s3)sc2c1 | ? | 14.1µM* | -0.3 | -4.4% | 33.9 | -1.1%
C=CCn1c(C)cc(C(=O)CSc2nc3ccccc3c(=O)[nH]2)c1C | ? | 2.82µM* | 14.0 | 4.8% | 23.8 | ?
CCOc1cccc(-c2cc(C(=O)N/N=C/c3cccc(OC)c3O)[nH]n2)c1 | 4.4% | -11.7% | / | 0.3% | / | /
CC1=C(C(=O)Nc2ccccc2)C2(CCCCC2)C(C(N)=O)C(=S)N1 (stereo not given) | 13.2% | -17.6% | / | 1.3% | 8.8 | -4.5%
COc1ccc(C(=O)NCC(c2cccs2)S(=O)(=O)c2cccs2)cc1 (stereo not given) | / | / | / | / | / | -9.1%[46 µM]
CCOC(=O)c1sc(-c2ccccc2)cc1N | ? | ? | -7.8 | -6.2% | ? | 11.3%
CNC(=S)Nc1ccc(OC)c(OC)c1 | 9.7% | -3.2% | -6.7 | 2.4% | -8.8 | -5.2%
COC(=O)c1cc(NCc2cccs2)ccc1N1CCOCC1 | 17.8µM* | -8.5% | 22.8 | -1.5% | -21.7 | -3.1%
CC(=O)c1cccc(NC(=O)C2CCN(S(=O)(=O)c3ccc4c(c3)CCCN4C(C)=O)CC2)c1 | / | / | / | / | / | 7.8%[46 µM]
CCC(Sc1nc2nccnc2c(=O)n1Cc1ccccc1Cl)C(=O)NC1CCCCC1 (stereo not given) | / | / | / | / | / | -1.7%[46 µM]
Cc1ccc(S(=O)(=O)NC(=O)Nc2ncc3c(n2)CC(c2ccco2)CC3=O)cc1 (stereo not given) | ? | 1.0% | 1.3 | -1.9% | -97.2* | -5.0%
COC(=O)CN1C(=O)C2(C(C#N)=C(N)Oc3ccccc32)C2=C1CC(C)(C)CC2=O (stereo not given) | 6.31µM* | -1.1% | -0.9 | 8.1% | 43.8 | 12.1%
SMILES | ALDH1A1 block | HPGD block | IMPase inh | Luc counter | PNC assembly inh | Lamin A splicing
CN(C(=O)c1ccc(-c2nn(C)c(=O)c3ccccc23)cc1)c1ccccc1 | -3.8% | 7.94µM* | 1.9 | -1.4% | -12.6 | 0.8%
CC1CN(C(=O)/C=C/c2ccc3c(c2)OCO3)CC(C)O1 (stereo not given) | ? | ? | 14.9 | -3.3% | 27.9 | 2.4%
COC(=O)C/C=C1\c2ccc3c(c2[C@@H](OC)[C@@H]1C)OCO3 | -3.8% | -7.0% | / | 1.2% | / | /
COc1ccccc1C(c1nnnn1C(C)(C)C)N1CCCc2ccccc21 (stereo not given) | -7.3% | -7.8% | 2.4 | -1.7% | ? | 14.3%
Cc1occc1C(=O)NC(C)C(C)(C)C (stereo not given) | 1.3% | 31.6µM* | ? | -3.6% | -7.8 | -4.8%
CC(N)(C(=O)O)c1cccc(CC(=O)O)c1 (stereo not given) | -7.4% | / | / | / | / | /
COc1ccc(C2NC(=O)CS2)cc1 (stereo not given) | -12.6% | -19.3% | 3.5 | 0.8% | -100.0* | 2.5%
COc1cccc(Oc2nnnn2-c2ccccc2)c1 | ? | / | 3.7 | / | -9.0 | 4.9%
Cc1[nH][nH]c(=O)c1C(c1ccc(-c2ccc(F)cc2)o1)c1c(C)[nH][nH]c1=O | 25.1µM* | / | / | 2.8% | / | ?
COc1ccc(S(=O)(=O)N(CC(=O)Nc2ccc3c(c2)OCO3)c2ccccc2OC)cc1 | ? | 15.8µM* | 7.4 | -0.5% | 24.2 | ?
CC1(C)CC(=O)C(N=Nc2ccc3ncsc3c2)=C(O)C1 | 4.47µM* | -23.1% | ? | -3.1% | -2.6 | 11.6%
O=c1[nH][nH]c(=S)c(=O)[nH]1 | ? | 3.98µM* | / | -4.7%[7.66 µM] | / | /
CC(C)Cc1nc2sc3c(=O)[nH]cnc3c2c2c1CCC2 | -7.8% | ? | / | 0.7% | ? | -11.1%
CCCC(C)NNC(=O)c1cc2ccccc2[nH]1 (stereo not given) | 12.9% | 12.6µM* | 1.9 | 0.3% | 26.7 | 15.6%
CCOC(=O)CSc1nc2ccc(NC(=O)COc3ccc(F)cc3)cc2s1 | / | / | / | / | / | 14.9%[46 µM]
CCOC(=O)COc1ccc2nsnc2c1Cl | ? | ? | ? | -2.8% | 20.2 | 5.7%
O=S(=O)(c1ccccc1)c1ncc(C(F)(F)F)cc1Cl | 10µM* | / | / | 6.4% | / | ?
CCN(CC)c1nc2c(s1)C(=O)NCCC2 | ? | -11.3% | 6.0 | -3.1% | 2.6 | 7.4%
COc1ccc(CC(=S)N2CCOCC2)cc1 | 8.91µM* | ? | 8.8[1.84 µM] | 3.0% | ? | -1.6%
Cc1cc(=O)oc2cc(OC(C)C(=O)N3CCOCC3)ccc12 (stereo not given) | ? | ? | 0.0 | 0.3% | ? | 7.2%
CC(C)Oc1ccccc1C1CC(=O)Nc2cc3c(cc21)OCO3 (stereo not given) | 0.2% | -5.4% | 2.1 | -6.1% | -80.6* | ?
COc1ccc(NC(=O)[C@@H]2[C@@H]3C(=O)N(C4CCCCC4)C(=O)[C@@H]3C3c4ccccc4C=CN32)cc1 (stereo not given in full) | 0.501µM* | -27.8% | 4.0 | -1.6% | 33.8 | 3.2%

Screens: PubChem, National Center for Advancing Translational Sciences (NCATS)
